# This excerpt belongs to a sample that is enriched for hits.
# Pf Dd2 inh = blocks in vitro growth of P. falciparum Dd2; P. falciparum Dd2 growth, SYBR Green, 72 h; Potency, µM (top dose mostly 28.9 µM), hits mostly inhibitors; 4.3% of 120,000 active; AID 1347417; active = well fitted inhibition curve with a large enough effect; note: nearly all actives have a fitted effect of over 65% in size
#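 Infected erythrocytes (Dd2, 0.3% parasitemia, 2.5% hematocrit final) are added to compound in RPMI-1640/Albumax II medium, grown 72 h at 37C in low oxygen, then lysed with saponin/Triton-X containing SYBR Green and read by fluorescence.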
# A number is an active result; 0 = inactive; [ ] = another dose, or the depositor's remark.
SMILES,Pf Dd2 inh
CCCOc1cc(C)c2c(c1C)C[C@H]([C@H](C)C(=O)NCCN1CCOCC1)CC2,0
CCS(=O)(=O)N1C[C@@H](COc2ccncc2)[C@H](c2ccccn2)C1,0
Cc1ccc(CNC(=O)c2cnn(-c3ccc(F)cc3F)c2C2CCN(C(=O)OC(C)(C)C)CC2)cc1,11µM
CCOC(=O)c1ccc(NC(=O)c2c(NCc3cc(OC)c(OC)cc3OC)sc3c2CCCC3)cc1,13µM
Cc1ccccc1[C@H]1C[C@@H](O)[C@@H](O)[C@@H]1NS(=O)(=O)c1ccc(C(F)(F)F)cc1,0
Cc1cccc(OCCc2noc(C3CCCNC3)n2)c1 (stereo not given),5µM
Cc1cnc(CCNC(=O)c2ccnn2C)n1C1CC1,0
CCCn1c(C)cnc1CC1CCN(C(=O)C2(c3ccc(OC)cc3)CC2)C1 (stereo not given),5µM
CCOC(=O)c1c(C)oc2nc(C)nc(NCCc3ccc(Cl)cc3)c12,0
CN1Cc2ccc(NCc3ccccc3)nc2C(C)(C(=O)NCCOc2ccccc2)C1 (stereo not given),0
Cc1cccc(OCC(=O)NCc2ccc3c(c2)CCN3C(=O)c2ccccc2)c1,10µM
CC#CCn1cc2c3c(cccc31)[C@H](CC(C)C)N[C@H](C(=O)NCc1ccc(OC)cc1)C2,0
CCc1ccc(CN2CCc3nc(N4CCN(c5ccccc5F)CC4)ncc3C2)cc1,8.9µM
CC(C)(C)c1ccc(-c2cc(C[C@H]3CNCC[C@H]3CC(=O)N3CCC(Cc4ccccc4)CC3)no2)cc1,0
COc1ccc(-c2cn3c(n2)sc2cc(C(=O)Nc4ccc(C)c(Cl)c4)ccc23)cc1,6.3µM
COc1ccccc1N1CCN([C@@H]2[C@H](O)[C@H](CO)O[C@@H]2CNC(=O)c2ccccc2)CC1,0
CCOc1ccc(-c2noc(CSc3nnc(Cc4ccccc4)n3-c3cccc(C)c3)n2)cc1,10µM
Cc1ccc(NC(=O)N2CCN3CCCCC3C2)cc1F (stereo not given),0
Cc1ccc(CNC(=O)C2(Cc3ccccc3)CCCCC(=O)N2)cc1 (stereo not given),0
CCOc1ccccc1NC(=O)N1CCCCCCN(C)C(=O)CC1,0
CCn1cc(S(=O)(=O)N2CCC3(CCC3OC)CC2)cn1 (stereo not given),0
Cc1ccc(-c2nnc(Nc3ccccc3)c3ccccc23)cc1S(=O)(=O)N1CCN(C)CC1,0
Cc1oc(-c2ccccc2Cl)nc1CSc1nncn2c1cc1occc12,0
COc1ccc(-c2nc(C3CC3)nc3c2CCN(Cc2ccnn2C)CC3)cc1,0
CC1=C[C@@H](CNS(=O)(=O)c2cccc(C#N)c2)[C@H](C(C)C)C[C@H]1CC(=O)NCc1cccnc1,0
SMILES,Pf Dd2 inh
CC(C)[C@]1(O)CN(C(=O)Cn2[nH]c3ccccc3c2=O)C[C@H]1C,0
O=C(O)CC1(CC(=O)N[C@H]2CO[C@H]3[C@@H]2OC[C@@H]3n2nnnc2Oc2ccccc2)CCCC1,0
CCN(CC)Cc1cnc2c(C(=O)NCCc3c[nH]c4ccccc34)cnn2c1,8.91µM
CSc1ccc(NC(=O)c2nnn3c2COC(c2ccc(C)cc2)C3)cc1 (stereo not given),0
CC1=NN(CC(=O)N2CCN(Cc3ncc[nH]3)CC(C(=O)O)C2)CC1 (stereo not given),0
Cc1ccc(CC(=O)N2CCC(c3n[nH]c(=O)n3-c3ccccc3)CC2)cc1,0
O=C(Nc1ccc(F)cc1)c1ccc(CN2C(=O)NC3(CCOCC3)C2=O)cc1,0
CCCC1=Nc2cc(C(=O)NCCCN(CC)CC)ccc2Sc2ccccc21,0
Cc1cccc(NC(=O)N2CCCC(Cn3cnc4cccnc43)C2)c1 (stereo not given),0
COc1ccc(-c2cc(CNc3ncncn3)no2)cc1,0
COc1cccc(N2C(=O)NC(=NC3CCCCC3)C23CCCN(Cc2ccc(F)cc2)C3)c1 (stereo not given),13µM
COc1cc(Cl)ccc1C(=O)N1[C@@H]2CC[C@H]1CC(NC(=O)c1ccncc1)C2 (stereo not given in full),0
CCCNC(=O)N(C1CCOCC1)C1CCN(C(=O)Cc2ccccc2Cl)CC1,0
O=[S+]([O-])(c1ccccc1)N1CC2(COCCN(Cc3ccsc3)C2)C1,0
Cc1ccc(Nc2c(-c3ccccc3O)nc3ccc(Br)cn23)cc1,0
CCN1C(=O)CCC2(C(=O)NCC3CC3)CCCC=C12 (stereo not given),0
Cc1noc(C)c1S(=O)(=O)N1CCC(C(=O)Nc2ccc(Br)cc2)CC1,0
O=c1[nH]ccn1C1CCN(Cc2ccc(F)cc2)CC1,0
CCc1ccc(C(=O)c2cn(Cc3ccc(F)cc3)c3cc(OC)c(OC)cc3c2=O)cc1,11µM
O=C(N[C@H]1CCOC[C@H]1C1CCOCC1)c1cc(=O)[nH]c2ccc(F)cc12,0
